Data from PubChem BioAssay (NCI).
About 79,000 compounds went through this panel and 15% of them were active in at least one assay; those are over-represented in the sample as a whole. Unmarked numbers belong to inactive results. Active and inactive are the calls of the source. No stated cut-off is given here; in the data, active means growth inhibition above about 70%; inactive means the rest.

Experiments:
[1] = NCI Yeast Anticancer Drug Screen. Data for the rad52 strain (AID 147);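 further: 0% = growth of vehicle-treated control cultures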; settings: S. cerevisiae rad52 mutant growth inhibition, stronger effect = higher value
How it was run: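 Genetically altered yeast (DNA damage repair defect) treated with compound; inhibition calculated relative to vehicle.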

[2] = NCI Yeast Anticancer Drug Screen. Data for the wt1 strain (AID 149);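 further: 0% = growth of vehicle-treated wt1 cultures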; settings: S. cerevisiae wt1 strain (SPY 50644) growth inhibition, stronger effect = higher value
How it was run: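 Compounds are added to wt1 yeast cultures. Growth is then measured. Inhibition is expressed relative to vehicle-treated controls.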

[3] = NCI Yeast Anticancer Drug Screen. Data for the rad50EPP+ strain (AID 151);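 further: 0% = growth of vehicle-treated control cultures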; settings: S. cerevisiae rad50 mutant strain, stronger effect = higher value
How it was run: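 Strain rad50EPP+; compound exposure; % growth inhibition vs vehicle.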

[4] = NCI Yeast Anticancer Drug Screen. Data for the mgt1 strain (AID 153); settings: S. cerevisiae mgt1 mutant growth inhibition, stronger effect = higher value
How it was run: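 Read-out: yeast growth inhibition vs vehicle control. Strain mgt1, drawn from a panel altered in DNA damage repair or cell cycle control.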

[5] = NCI Yeast Anticancer Drug Screen. Data for the rad50 strain (AID 155);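 further: 0% = growth of vehicle-only cultures of the same strain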; settings: S. cerevisiae rad50 strain growth inhibition, stronger effect = higher value
How it was run: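 Inhibition values express reduced yeast growth in compound-treated cultures relative to vehicle-treated controls.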

[6] = NCI Yeast Anticancer Drug Screen. Data for the mec2-1 strain (AID 157); settings: S. cerevisiae mec2-1 strain, stronger effect = higher value
How it was run: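 Cells of the genetically defined mec2-1 yeast strain are incubated with test compound. Inhibition of growth is calculated against vehicle-treated controls.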

[7] = NCI Yeast Anticancer Drug Screen. Data for the rad14 strain (AID 159);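 further: 0% = growth of vehicle-treated control cultures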; settings: S. cerevisiae rad14 strain growth inhibition, stronger effect = higher value
How it was run: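 A mutant yeast strain defective in DNA damage repair is treated with compound; inhibition of its growth is scored against untreated, vehicle-exposed cultures.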

[8] = NCI Yeast Anticancer Drug Screen. Data for the sgs1 mgt1 strain (AID 161);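 further: 0% = growth of cultures given vehicle only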; settings: S. cerevisiae sgs1 mgt1 strain, stronger effect = higher value
How it was run: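 Genetically altered yeast, compound exposure, growth inhibition relative to vehicle.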

[9] = NCI Yeast Anticancer Drug Screen. Data for the CLN2oe strain (AID 163);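 further: 0% = growth of vehicle-only control cultures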; settings: S. cerevisiae CLN2oe strain, stronger effect = higher value
How it was run: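 Strain altered in cell-cycle control, incubated with compound; growth compared to solvent-treated controls.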

[10] = NCI Yeast Anticancer Drug Screen. Data for the cln2 rad14 strain (AID 165);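 further: 0% = growth equal to vehicle treated cultures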; settings: S. cerevisiae cln2 rad14 strain, stronger effect = higher value
How it was run: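 The screen exposed genetically defined yeast (cln2 rad14) to test compounds and scored growth inhibition relative to vehicle-treated controls.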

[11] = NCI Yeast Anticancer Drug Screen. Data for the bub3 strain (AID 167); settings: S. cerevisiae bub3 mutant strain, stronger effect = higher value
How it was run: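 Steps: expose the mutant yeast strain to compound; grow alongside vehicle-treated cultures; measure growth; express inhibition against the vehicle cultures.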

[12] = NCI Yeast Anticancer Drug Screen. Data for the wt2 strain (AID 169);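 further: 0% = growth of vehicle-treated yeast cultures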; settings: S. cerevisiae wt2 strain growth inhibition, stronger effect = higher value
How it was run: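 Steps: yeast strain treated with compound; growth recorded; inhibition calculated relative to cultures given vehicle alone.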

[13] = NCI Yeast Anticancer Drug Screen. Data for the mlh1 strain (AID 171);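 further: 0% = growth of vehicle-treated control cultures of the same strain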; settings: S. cerevisiae mlh1 strain growth inhibition, stronger effect = higher value
How it was run: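 Yeast screen: mutant strain plus compound, growth scored against vehicle control wells.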

[14] = NCI Yeast Anticancer Drug Screen. Data for the sgs1 strain (AID 173);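 further: 0% = growth of vehicle-only control cultures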; settings: S. cerevisiae sgs1 mutant, stronger effect = higher value
How it was run: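 Inhibition of yeast growth served as the measure. The mutant strain was treated with each compound, and growth was normalised to cultures receiving vehicle alone.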

[15] = NCI Yeast Anticancer Drug Screen. Data for the mlh1 rad18 strain (AID 175); settings: S. cerevisiae mlh1 rad18 strain growth inhibition, stronger effect = higher value
How it was run: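 Compound-treated yeast growth, normalised to vehicle controls. Strain bears defined DNA repair mutations.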

[16] = NCI Yeast Anticancer Drug Screen. Data for the rad18 strain (AID 177); settings: S. cerevisiae rad18 mutant growth inhibition, stronger effect = higher value
How it was run: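 Inhibition values reflect reduced yeast growth compared with vehicle-treated controls, using a strain engineered with a DNA damage repair defect.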

[17] = at 5.0 µM (retest, dose inferred, filed as 0.5)
[18] = at 50.0 µM (retest, dose inferred, filed as 5.0)

SMILES: c1ccc2c(c1)sc1c3cnccc3ccc21
- growth inhibition ([1]; at 1.2 µM): 11%
- growth inhibition ([1]; at 3.7 µM): 41%
- growth inhibition ([1]; at 11.0 µM): 62%
- growth inhibition ([1]; at 33.0 µM): 84% (active)
- growth inhibition ([1]; at 100.0 µM): 86% (active)
- growth inhibition ([2]; at 1.2 µM): -1%
- growth inhibition ([2]; at 3.7 µM): 14%
- growth inhibition ([2]; at 11.0 µM): 23%
- growth inhibition ([2]; at 33.0 µM): 22%
- growth inhibition ([2]; at 100.0 µM): 23%
- growth inhibition ([3]; at 1.2 µM): 36%
- growth inhibition ([3]; at 3.7 µM): 46%
- growth inhibition ([3]; at 11.0 µM): 55%
- growth inhibition ([3]; at 33.0 µM): 73% (active)
- growth inhibition ([3]; at 100.0 µM): 65%
- growth inhibition ([4]; at 1.2 µM): 1%
- growth inhibition ([4]; at 3.7 µM): -1%
- growth inhibition ([4]; at 11.0 µM): 0%
- growth inhibition ([4]; at 33.0 µM): -3%
- growth inhibition ([4]; at 100.0 µM): 3%
- growth inhibition ([5]; at 1.2 µM): 12%
- growth inhibition ([5]; at 3.7 µM): 36%
- growth inhibition [5, 17]: 35%
- growth inhibition ([5]; at 11.0 µM): 64%
- growth inhibition ([5]; at 33.0 µM): 74% (active)
- growth inhibition [5, 18]: 74% (active)
- growth inhibition ([5]; at 50.0 µM): 94.3% (active)
- growth inhibition ([5]; at 100.0 µM): 73% (active)
- growth inhibition ([6]; at 1.2 µM): 4%
- growth inhibition ([6]; at 3.7 µM): 2%
- growth inhibition [6, 17]: -34%
- growth inhibition ([6]; at 11.0 µM): 3%
- growth inhibition ([6]; at 33.0 µM): 8%
- growth inhibition [6, 18]: -20%
- growth inhibition ([6]; at 50.0 µM): 47.4%
- growth inhibition ([6]; at 100.0 µM): 12%
- growth inhibition ([7]; at 1.2 µM): 4%
- growth inhibition ([7]; at 3.7 µM): 15%
- growth inhibition ([7]; at 11.0 µM): 37%
- growth inhibition ([7]; at 33.0 µM): 32%
- growth inhibition ([7]; at 100.0 µM): 29%
- growth inhibition [8, 17]: -55%
- growth inhibition [8, 18]: -34%
- growth inhibition ([8]; at 50.0 µM): 23.6%
- growth inhibition ([9]; at 1.2 µM): 4%
- growth inhibition ([9]; at 3.7 µM): 8%
- growth inhibition ([9]; at 11.0 µM): 1%
- growth inhibition ([9]; at 33.0 µM): 5%
- growth inhibition ([9]; at 100.0 µM): 8%
- growth inhibition [10, 17]: -39%
- growth inhibition [10, 18]: -26%
- growth inhibition ([10]; at 50.0 µM): 33%
- growth inhibition ([11]; at 1.2 µM): 13%
- growth inhibition ([11]; at 3.7 µM): 15%
- growth inhibition [11, 17]: -35%
- growth inhibition ([11]; at 11.0 µM): 24%
- growth inhibition ([11]; at 33.0 µM): 34%
- growth inhibition [11, 18]: -8%
- growth inhibition ([11]; at 50.0 µM): 44.9%
- growth inhibition ([11]; at 100.0 µM): 39%
- growth inhibition ([12]; at 1.2 µM): 8%
- growth inhibition ([12]; at 3.7 µM): 14%
- growth inhibition ([12]; at 11.0 µM): 25%
- growth inhibition ([12]; at 33.0 µM): 36%
- growth inhibition ([12]; at 100.0 µM): 32%
- growth inhibition ([13]; at 1.2 µM): -9%
- growth inhibition ([13]; at 3.7 µM): -1%
- growth inhibition ([13]; at 11.0 µM): 2%
- growth inhibition ([13]; at 33.0 µM): 10%
- growth inhibition ([13]; at 100.0 µM): 9%
- growth inhibition ([14]; at 1.2 µM): -8%
- growth inhibition ([14]; at 3.7 µM): -10%
- growth inhibition ([14]; at 11.0 µM): 3%
- growth inhibition ([14]; at 33.0 µM): 9%
- growth inhibition ([14]; at 100.0 µM): 8%
- growth inhibition [15, 17]: -171%
- growth inhibition [15, 18]: -49%
- growth inhibition ([15]; at 50.0 µM): 45.5%
- growth inhibition ([16]; at 1.2 µM): -8%
- growth inhibition ([16]; at 3.7 µM): 1%
- growth inhibition ([16]; at 11.0 µM): -1%
- growth inhibition ([16]; at 33.0 µM): -2%
- growth inhibition ([16]; at 100.0 µM): 13%
